Molecules are shown by their SMILES. About 25 (0.2%) of roughly 10,000 compounds were called active.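 The calls were made as follows: active = compound among top-ranked inhibitors of TNF-induced VCAM-1 adhesion protein staining, with the hit upheld by image or statistical review; inactive = the rest, including hits rejected on review.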 Many of the other results were omitted from the sample, so actives are more common in it than they were.

The assay in a line: inhibitors of TNFa-induced VCAM-1 surface display, cell-based, plate reader, pooled HUVEC, TNFa stimulus (AID 454). Particulars: HUVEC TNFa-induced VCAM-1 surface immunofluorescence; stronger effect = higher value,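 compound tested at 5 µM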.
Turning to `Cc1cccc(C2=NCC(=O)N(CC(=O)NCc3ccco3)c3sc4c(c32)CCCC4)c1`, the inhibition was 78.7% (active).

As to `O=C(CN1C(=O)CN=C(c2ccccc2)c2ccccc21)NCc1ccco1`, the inhibition result is “inactive”.

In the case of `CCOc1ccc(C2SCC(=O)Nc3c2c(=O)[nH]n3C2CCCCCC2)cc1` (stereo not given), the inhibition entry was “inactive”.

Take `O=C(Cn1cc(C(=O)c2ccccc2)c2ccccc21)NCc1ccco1`: the inhibition entry is “inactive”.

Regarding `COc1ccc(CCn2c(O)c(C=NCc3cccnc3)c(=O)[nH]c2=O)cc1OC`, the inhibition result is “inactive”.

The term inhibition denotes the drop in the measured response relative to a control, in per cent.

For the origin of these results see PubChem BioAssay AID454 (Sanford-Burnham Center for Chemical Genomics, 2006).
